Active and inactive are the calls of the source. Rule for the calls: active = hit-call score of the fitted dose curve at least 0.9, where 1 is the maximum; inactive = score below 0.9.
Columns and labels:
Settings in all cases: mRNA level, 48 h; actives raise or lower the signal
Caspase-3 (Homo sapiens) = Caspase-3 (Homo sapiens) (UniProt P42574); assay: LTEA_HepaRG_CASP3: Life Technologies and Expression Analysis (LTEA) Assay for cysteine-aspartic acid protease (CASP3) using HepaRG (AID 2283477)
Outline: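 Expression of CASP3 was quantified by TaqMan qRT-PCR against three housekeeping genes (ACTB, GAPDH, POLR2A), bidirectionally versus 0.5% DMSO. HepaRG cultures received compounds in duplicate, top 100 uM with half-log steps, for 48 h in serum-free induction medium.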

[1] = read-out: Cytochrome P450 (CYP24A1), CYP24A1 (gene 1591); assay: LTEA_HepaRG_CYP24A1: Life Technologies and Expression Analysis (LTEA) Assay for Cytochrome P450 (CYP24A1) using HepaRG (AID 2283478)
Outline: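 mRNA of CYP24A1 quantified by TaqMan qRT-PCR (ACTB/GAPDH/POLR2A normalization) after 48 h chemical exposure of HepaRG cells, top concentration 100 uM, half-log steps, 0.5% DMSO vehicle, duplicates. Curves fitted bidirectionally against DMSO baseline.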

[2] = read-out: Cytochrome P450 (CYP1A2), CYP1A2 (gene 1544); assay: LTEA_HepaRG_CYP1A2: Life Technologies and Expression Analysis (LTEA) Assay for Cytochrome P450 (CYP1A2) using HepaRG (AID 2283479)
Outline: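 CYP1A2 transcript measured by TaqMan qRT-PCR against three housekeeping genes after 48-hour chemical exposure of HepaRG cells. Eight-point half-log series topping at 100 uM in 0.5% DMSO, duplicates; gain or loss fitted relative to vehicle.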

[3] = read-out: cysteine-aspartic acid protease (CASP8), CASP8 (gene 841); assay: LTEA_HepaRG_CASP8: Life Technologies and Expression Analysis (LTEA) Assay for cysteine-aspartic acid protease (CASP8) using HepaRG (AID 2283480)
Outline: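 qRT-PCR readout of CASP8 mRNA, normalized to three housekeeping genes, after 48 h chemical exposure of HepaRG cells; 8-point half-log series, top 100 uM, 0.5% DMSO vehicle. Bidirectional curve fitting against DMSO baseline.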

[4] = read-out: Cytochrome P450 (CYP2B6), CYP2B6 (gene 1555); assay: LTEA_HepaRG_CYP2B6: Life Technologies and Expression Analysis (LTEA) Assay for Cytochrome P450 (CYP2B6) using HepaRG (AID 2283481)
Outline: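 CYP2B6 transcript level quantified by qRT-PCR against three housekeeping genes, fitted bidirectionally relative to DMSO. HepaRG cultures received chemicals for 48 h, 8-point half-log series from 100 uM in 0.5% DMSO, duplicate wells, serum-free induction medium.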

[5] = read-out: Cytochrome P450 2C19 (Homo sapiens) (UniProt P33261); assay: LTEA_HepaRG_CYP2C19: Life Technologies and Expression Analysis (LTEA) Assay for CYP2C19 using HepaRG (AID 2283482)
Outline: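 CYP2C19 transcript levels by qRT-PCR, normalized to three housekeeping genes, in HepaRG cells after 48 h chemical exposure. Eight-point half-log series topping at 100 uM, 0.5% DMSO vehicle. Increases and decreases both fitted against DMSO.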

CYP2C8 (gene 1558) = assay: LTEA_HepaRG_CYP2C8: Life Technologies and Expression Analysis (LTEA) Assay for CYP2C8 using HepaRG (AID 2283483)
Outline: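 HepaRG (human liver line), 48 h chemical exposure, 8-pt half-log series from 100 uM, 0.5% DMSO vehicle. Readout: CYP2C8 transcript by qRT-PCR, housekeeping-normalized. Bidirectional fit vs DMSO baseline.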

CYP2C9 (gene 1559) = assay: LTEA_HepaRG_CYP2C9: Life Technologies and Expression Analysis (LTEA) Assay for CYP2C9 using HepaRG (AID 2283484)
Outline: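 HepaRG, 48 h dosing, 8-pt half-log series, top 100 uM, 0.5% DMSO vehicle. Read-out: CYP2C9 transcript by TaqMan qRT-PCR, housekeeping-normalized (ACTB/GAPDH/POLR2A). Gain or loss fitted vs DMSO baseline.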

CYP2E1 (gene 1571) = assay: LTEA_HepaRG_CYP2E1: Life Technologies and Expression Analysis (LTEA) Assay for CYP2E1 using HepaRG (AID 2283485)
Outline: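 CYP2E1 transcript measured by Fluidigm qRT-PCR against three housekeeping genes in human HepaRG cells treated 48 h (top 100 uM, half-log steps, 0.5% DMSO vehicle). Gain or loss fitted relative to DMSO baseline.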

CYP4A11 (gene 1579) = assay: LTEA_HepaRG_CYP4A11: Life Technologies and Expression Analysis (LTEA) Assay for CYP4A11 using HepaRG (AID 2283486)
Outline: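 Readout is CYP4A11 transcript level by qRT-PCR, normalized to three housekeeping genes and fitted bidirectionally against 0.5% DMSO. Human HepaRG cells were treated 48 h, in duplicate, with an 8-point half-log series topping at 100 uM.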

Chain of Cytochrome P450 2C19 (Homo sapiens) (P33261 whole entry, looked up): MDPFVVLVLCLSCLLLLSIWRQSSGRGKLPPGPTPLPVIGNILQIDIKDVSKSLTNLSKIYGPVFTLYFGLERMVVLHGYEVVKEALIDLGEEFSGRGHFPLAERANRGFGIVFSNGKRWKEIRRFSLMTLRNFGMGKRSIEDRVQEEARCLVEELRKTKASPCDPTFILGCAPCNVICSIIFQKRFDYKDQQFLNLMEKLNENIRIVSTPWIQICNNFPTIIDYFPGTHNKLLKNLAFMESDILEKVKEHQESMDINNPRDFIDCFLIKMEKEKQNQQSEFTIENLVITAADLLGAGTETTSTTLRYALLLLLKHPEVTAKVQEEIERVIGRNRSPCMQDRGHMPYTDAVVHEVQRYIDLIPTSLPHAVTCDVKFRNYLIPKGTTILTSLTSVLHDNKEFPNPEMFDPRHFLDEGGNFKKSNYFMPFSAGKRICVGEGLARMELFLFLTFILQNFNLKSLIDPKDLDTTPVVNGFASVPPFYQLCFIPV
Chain of Caspase-3 (Homo sapiens) (P42574 whole entry, looked up): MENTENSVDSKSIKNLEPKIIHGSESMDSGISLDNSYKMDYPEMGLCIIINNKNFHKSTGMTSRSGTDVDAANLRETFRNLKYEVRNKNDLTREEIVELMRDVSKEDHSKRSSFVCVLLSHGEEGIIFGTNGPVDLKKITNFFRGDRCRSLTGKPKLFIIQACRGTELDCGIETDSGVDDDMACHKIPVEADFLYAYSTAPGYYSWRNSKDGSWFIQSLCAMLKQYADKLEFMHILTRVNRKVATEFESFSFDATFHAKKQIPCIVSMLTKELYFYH

SMILES	outcome (Caspase-3 (Homo sapiens))	outcome [1]	AC50 [2]	outcome [3]	outcome [4]	outcome [5]	outcome (CYP2C8 (gene 1558))	outcome (CYP2C9 (gene 1559))	outcome (CYP2E1 (gene 1571))	AC50 (CYP4A11 (gene 1579))	outcome [2]	outcome (CYP4A11 (gene 1579))	AC50 [4]	AC50 (CYP2E1 (gene 1571))	AC50 [5]	AC50 (CYP2C8 (gene 1558))
CCCCOC(=O)[C@@H](C)Oc1ccc(Oc2ccc(C#N)cc2F)cc1	inactive	inactive	38.5 µM (active)	inactive	inactive	inactive	inactive	inactive	inactive	32.4 µM (active)						
CCC(=NOC/C=C/Cl)C1=C(O)CC(C2CCOCC2)CC1=O (configuration not stated)	inactive	inactive		inactive	inactive	inactive	inactive	inactive	inactive		inactive	inactive				
CCCSP(=O)(OCC)Oc1ccc(Br)cc1Cl (configuration not stated)		inactive		inactive		inactive	inactive	inactive			inactive	inactive	13.4 µM (active)	40.4 µM (active)		
COc1cc(OC)nc(Sc2cccc(Cl)c2C(=O)O)n1		inactive		inactive	inactive	inactive	inactive	inactive			inactive	inactive		29.7 µM (active)		
CCOC(=O)COc1cc(-c2nn(C)c(OC(F)F)c2Cl)c(F)cc1Cl		inactive		inactive				inactive			inactive	inactive	63.5 µM (active)	16.3 µM (active)	50 µM (active)	50 µM (active)
Cc1nn(-c2cc(NS(C)(=O)=O)c(Cl)cc2Cl)c(=O)n1C(F)F		inactive		inactive			inactive	inactive			inactive	inactive	11.8 µM (active)	12.8 µM (active)	6.21 µM (active)	
CC(C)=CC1C(C(=O)OCN2C(=O)C3=C(CCCC3)C2=O)C1(C)C (configuration not stated)		inactive	31.5 µM (active)	inactive			inactive	inactive	inactive			inactive	50 µM (active)			
CN1COCN(Cc2cnc(Cl)s2)C1=N[N+](=O)[O-]		inactive		inactive		inactive	inactive	inactive	inactive		inactive	inactive	50 µM (active)			
CCNc1nc(Cl)nc(NC(C)(C)C#N)n1		inactive		inactive			inactive	inactive		39.9 µM (active)	inactive		1.68 µM (active)	13.2 µM (active)	12.4 µM (active)	

— PubChem BioAssay (EPA / NIEHS)
